Assay results from publication PMC4336329 (PLoS ONE, 2015).
Out of some 310,000 compounds screened, about 14,000 (4.5%) showed an effect of 50% or more. The effect is printed as a negative number. The list comes from a sample in which strong results are over-represented; it also holds similar structures and randomly drawn compounds.

biological target: human ether-à-go-go-related gene (hERG) potassium channel (human, UniProt Q12809); assay: primary screen, population patch clamp on CHO cells stably expressing hERG; higher = less effect of the substance
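Also: peak tail current of the secondary pulse compared with the same well before compound.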

Sequence of human ether-à-go-go-related gene (hERG) potassium channel (Q12809 whole entry, looked up): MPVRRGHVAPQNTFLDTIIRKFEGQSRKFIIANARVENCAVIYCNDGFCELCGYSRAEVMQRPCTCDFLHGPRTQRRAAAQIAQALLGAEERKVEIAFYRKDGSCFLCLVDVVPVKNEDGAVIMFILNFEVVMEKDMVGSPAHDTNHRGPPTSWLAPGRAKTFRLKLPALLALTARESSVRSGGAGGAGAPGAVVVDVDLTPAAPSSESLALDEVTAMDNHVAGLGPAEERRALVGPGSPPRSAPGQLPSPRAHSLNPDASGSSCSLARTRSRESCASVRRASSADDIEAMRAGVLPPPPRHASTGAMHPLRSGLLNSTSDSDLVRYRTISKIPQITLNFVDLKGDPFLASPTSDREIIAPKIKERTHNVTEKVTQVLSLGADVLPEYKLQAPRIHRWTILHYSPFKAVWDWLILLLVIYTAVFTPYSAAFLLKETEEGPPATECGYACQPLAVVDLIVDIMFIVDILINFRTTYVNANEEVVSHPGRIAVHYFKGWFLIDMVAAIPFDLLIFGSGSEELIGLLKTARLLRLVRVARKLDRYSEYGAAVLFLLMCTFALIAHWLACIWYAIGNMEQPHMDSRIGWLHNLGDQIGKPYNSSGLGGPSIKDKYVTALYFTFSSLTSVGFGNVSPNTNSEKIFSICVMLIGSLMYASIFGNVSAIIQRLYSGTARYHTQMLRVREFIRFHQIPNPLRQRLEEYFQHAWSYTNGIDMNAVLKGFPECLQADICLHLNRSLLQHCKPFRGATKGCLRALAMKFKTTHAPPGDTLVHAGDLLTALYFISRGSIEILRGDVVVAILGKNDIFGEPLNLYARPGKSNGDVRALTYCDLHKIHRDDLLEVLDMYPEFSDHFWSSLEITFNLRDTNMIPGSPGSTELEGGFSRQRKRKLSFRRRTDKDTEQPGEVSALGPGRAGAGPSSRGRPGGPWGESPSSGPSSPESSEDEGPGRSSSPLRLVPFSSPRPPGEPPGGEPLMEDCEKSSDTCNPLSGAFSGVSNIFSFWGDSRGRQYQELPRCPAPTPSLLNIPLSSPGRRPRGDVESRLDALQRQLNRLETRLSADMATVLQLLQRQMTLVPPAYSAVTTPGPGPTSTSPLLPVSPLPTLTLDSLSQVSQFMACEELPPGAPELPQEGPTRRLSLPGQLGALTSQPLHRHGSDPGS

Row | Compound | hERG current change (%, negative = inhibition) at 10uM [%]
1 | O=C(CSc1cccc2cccnc12)N1CCCC1 | 12
2 | CCOC(=O)c1c(NC(=O)C2C3C=CC(C3)C2C(=O)O)sc2c1CCC(C)C2 (stereo not shown) | -6.93
3 | Cc1cc(C)n(CCC(=O)Nc2ccc3c(c2)OCCO3)n1 | 17.1
4 | CC1(C)CC(=O)C=C(Nc2cc(-c3ccccc3)[nH]n2)C1 | -11.2
5 | O=C(NCCS(=O)(=O)N1CCN(c2ccccc2F)CC1)c1ccco1 | -16.5
6 | Cc1ccc(CNC(=O)C2CCC(=O)N(CCc3ccc(Cl)cc3)C2)cc1 (stereo not shown) | -40.2
7 | CC(=O)N1CCN(C2=NC(=O)/C(=C\c3cccs3)S2)CC1 | -37.1
8 | Cc1ccc(N(CC(O)CN2CCOCC2)S(=O)(=O)c2ccc([N+](=O)[O-])cc2)cc1 (stereo not shown) | -65.2
9 | O=C(OCc1csc(-c2ccccc2)n1)c1ccccc1O | 29.6
10 | Cn1c(NC(=O)c2ccco2)c(-c2ccccc2)c(=O)c2ccccc21 | 13.6
11 | COc1ccc(S(=O)(=O)Nc2ccccc2-c2nc3ccccc3[nH]c2=O)cc1 | -9.79
12 | CCOC(=O)c1nn(-c2ccc(F)cc2)c2c1CC/C2=C/c1ccccc1 | 8.7
13 | CC(C)CCC(CCNCc1ccccn1)c1ccc2c(c1)OCO2.Cl (stereo not shown) | -75.5
14 | CCc1ccc(Sc2cc(C(=O)NCCN3CCOCC3)c3ccccc3n2)cc1 | -56.2
15 | Cc1cc(NC(=O)CSc2nc(-c3ccc(Cl)cc3)cs2)no1 | -5.45
16 | O=C(Nc1ccc(N2CCOCC2)cc1)c1ccc(-c2ccccc2[N+](=O)[O-])o1 | 15.9
17 | CN(C)/C=C/C(=O)c1ccn(S(=O)(=O)c2ccccc2)c1 | 23.6
18 | O=C(c1ccc(F)c(S(=O)(=O)N2CCOCC2)c1)N1CCN(c2ncccn2)CC1 | -4.06
19 | CCC(=O)c1ccc(N2CCN(C(=O)c3cc([N+](=O)[O-])ccc3F)CC2)c(F)c1 | -42.9
20 | CCC(C)(C)NC(=O)C(c1cccnc1)N(C(=O)c1csnn1)c1ccccc1 (stereo not shown) | -22.7
21 | CN(C)S(=O)(=O)NCC1CCCN(Cc2cc3ccccc3s2)C1 (stereo not shown) | -6.37
22 | COC1CCN(Cc2cn(Cc3ccccc3)nc2-c2cc3ccccc3o2)CC1 | -71.9
23 | Cc1ccsc1C(=O)N1CCC(CO)(Cc2ccccc2)CC1 | 17.6
24 | CCSc1nc2c(c(=O)n(C)c(=O)n2C)n1Cc1ccc(Cl)cc1 | -17.5

Row | Compound | hERG current change (%, negative = inhibition) at 10uM [%]
25 | CCOC(=O)c1cnc2ccc(C(=O)OC)cc2c1NCCc1ccc(OC)c(OC)c1 | -3.95
26 | CC(C)C(=O)NC(c1cccs1)c1cc([N+](=O)[O-])c2cccnc2c1O (stereo not shown) | 31.7
27 | CCOC(=O)/C(C#N)=N/Nc1ccc(S(=O)(=O)Nc2cc(OC)nc(OC)n2)cc1 | -13.1
28 | c1ccc(CN2CCN(CCCNc3ccc4nnc(-c5ccccc5)n4n3)CC2)cc1 | -59.7
29 | Fc1cccc(NC(=S)NCCCN2CCOCC2)c1 | -0.1
30 | CCN(CC)CCn1c(=S)[nH]c2cc(C(=O)NCc3ccc(C)cc3)ccc2c1=O | -57.9
31 | CCOc1ccc(C(=O)Nc2c3c(nn2-c2ccccc2)CS(=O)(=O)C3)cc1 | 4.84
32 | Cc1cc(C)n(-c2nc(C)nc(N)n2)n1 | 10.3
33 | O=C(CN1C(=O)NC2(CCCc3ccccc32)C1=O)NCc1cccs1 (stereo not shown) | 6.2
34 | CC(=O)Nc1cc(C)nn1-c1nc(C)cc(C)n1 | 25.4
35 | C=CCNC(=O)C1CCN(c2cnccn2)CC1 | 27.8
36 | O=C(NC1CCCC1)C1(c2ccccc2)CCN(S(=O)(=O)c2ccccc2)CC1 | -6.14
37 | COc1ccc(NC(=O)CN(C)C(=O)c2ccccc2SCC(=O)N2CCCC2)cc1 | 10.5
38 | COc1ccc2nc(C)cc(NCc3cccc(C(F)(F)F)c3)c2c1 | -31.7
39 | COc1ccc(CCN2CNc3c(c(=O)n(C)c(=O)n3C)C2)cc1 | -17.5
40 | O=C(COC(=O)c1cc([N+](=O)[O-])ccc1N1CCOCC1)NCc1ccc(Cl)cc1Cl | -63
41 | O=C(CNS(=O)(=O)c1ccccc1)NCC(=O)OCc1ccc(Br)cc1 | -6.92
42 | CCCOc1ccc(N2C(=O)CC(NCC#N)C2=O)cc1 (stereo not shown) | 2.57
43 | O=C(NCC(c1ccco1)N1CCc2ccccc2C1)c1cccc(F)c1 (stereo not shown) | -63.5
44 | CC(C)c1cc(NCC2CCCO2)n2c(nc3ccccc32)c1C#N (stereo not shown) | -41
45 | Cc1ccc(-n2c(=O)[nH]c3c(C(N)=O)nc(-c4ccc(C)o4)nc32)cc1 | 14.7
46 | O=[N+]([O-])c1cc(CN2CCCC2)ccc1Sc1ccc(Cl)cc1 | -93.8
47 | COc1ccc(C(=O)c2c(C)oc3ccc(O)c(CN4CCOCC4)c23)cc1 | -29.5
48 | O=C(CN1CCCC1)Nc1ccccc1C(=O)c1ccccc1 | -2.59

Row | Compound | hERG current change (%, negative = inhibition) at 10uM [%]
49 | CCC(=O)n1nc(-c2ccccc2)nc1NCc1ccccc1 | 10.9
50 | COc1cc(CN2CCN(c3ccccc3F)CC2)cc(OC)c1O | -26.4
51 | O=C(NC1CC2CCCC(C1)N2C(=O)Nc1ccccc1)C1CC1 (stereo not shown) | 6.44
52 | CCCNC(=O)CS(=O)(=O)Cc1nc(-c2ccccc2C)oc1C | 3.88
53 | Cc1cc(C)c(C(=O)CSc2nnc(C)s2)c(C)c1 | 18.2
54 | CS(=O)(=O)Nc1cccc(C2=NN(C(=O)c3ccco3)C(c3cccs3)C2)c1 (stereo not shown) | -59
55 | O=C1NC(Nc2nc3ccccc3s2)(C(F)(F)F)C(=O)N1C1CCCCC1 (stereo not shown) | -6.17
56 | CCCn1c(=N)c(S(=O)(=O)c2ccccc2)cc2c(=O)n3cccc(C)c3nc21 | 0.577
57 | COc1cc(C2NCC(c3ccc(Cl)cc3Cl)c3c2[nH]c2ccccc32)cc(OC)c1OC.Cl (stereo not shown) | 7.58
58 | CC(=O)c1cccc(OCC(O)CN2CCN(S(=O)(=O)c3c(F)cccc3F)CC2)c1.O=C(O)C(=O)O (stereo not shown) | -31
59 | Cc1ccccc1NC(=O)c1c(C)[nH]c(=S)c(C#N)c1-c1ccc(Cl)cc1 | 21.1
60 | COc1cc(NC(=O)CSCc2ccc(Cl)cc2)c(C(=O)O)cc1OC | 13.6
61 | CCOC(=O)C(CC)Sc1nc2c(c(=O)[nH]c(=O)n2C)n1C/C=C(/C)Cl (stereo not shown) | -82
62 | O=C(CN1CCc2ccccc2C1)Nc1ccccc1C(=O)NC1CC1 | -24.5
63 | CCOC(=O)C1(CCc2ccccc2)CCN(Cc2cccc3cnccc23)CC1 | -69.6
64 | Cc1ccc(NC(=O)Cn2nc(C)c3ccccc3c2=O)c(C)c1 | 10.2
65 | OC1CCN(c2c3c(nc4cc(-c5ccc(F)cc5)nn24)CCC3)CC1 | -7.45
66 | COc1ccccc1N1CCN(C2CCCN(Cc3cccc(O)c3)C2)CC1 (stereo not shown) | -9.65
67 | CCCCn1c(N)c(N(CCC(C)C)C(=O)C2=NN(c3cc(C)ccc3C)C(=O)CC2)c(=O)[nH]c1=O | -1.89
68 | COC(=O)Nc1nn(-c2ccc(C)cc2)c(=O)c(C#N)c1C | 11.2
69 | C(#CCN1CCOCC1)COCc1ccccc1.Cl | 11.1
70 | Cn1nc(-c2ccccc2F)c2cc(C(=O)Nc3ccc4c(c3)OCCO4)sc21 | 14.8
71 | COc1ccc(CC(=O)Nc2cccc(-c3ccc4nnc(C)n4n3)c2)cc1OC | -0.118
72 | Nc1ccc(C(=O)N2CCN(S(=O)(=O)/C=C/c3ccccc3)CC2)cc1[N+](=O)[O-] | -43.9

Row | Compound | hERG current change (%, negative = inhibition) at 10uM [%]
73 | CN(CC(=O)Nc1ccccc1Cl)C(=O)CSc1ncc(C(F)(F)F)cc1Cl | 9.55
74 | CCOc1ccc2[nH]c(=O)c(CN(CCN3CCCC3)C(=S)Nc3ccccc3OCC)cc2c1 | -70.2
75 | CC1(C)Cc2c(cnn2-c2cccc(F)c2)C(NC(=O)Cn2cccn2)C1 (stereo not shown) | -11.5
76 | CCN(C(=O)COC(=O)CCC(=O)c1cccs1)c1c(N)n(Cc2ccccc2)c(=O)[nH]c1=O | -4.97
77 | O=C(c1cnc2ccccc2n1)N1CCN(c2ccc(C(F)(F)F)cn2)CC1 | -17.1
78 | Cc1ccc2nc(=O)c(NNc3ccccc3)cnc2c1 | 15.6
79 | CCCCn1c2ccc(F)cc2c2nnc(SCCN3CCOCC3)nc21 | -55.4
80 | CCS(=O)(=O)N1CCC(C(=O)Nc2cccc(F)c2)CC1 | -6.51
81 | CC1CN(CCCCOc2ccc(F)cc2)CC(C)O1.O=C(O)C(=O)O (stereo not shown) | -42.7
82 | CC(=O)Nc1ccc(S(=O)(=O)N2CCN=C2SCc2ccc(C)cc2)cc1 | -12
83 | O=C(c1cccc(C(=O)N2CCN(c3ccccc3F)CC2)c1)N1CCN(c2ccccc2F)CC1 | -2.32
84 | Cc1cccc(N(C)c2ncnc3onc(-c4ccc(F)cc4)c23)c1C | -8.28
85 | CCC(C(=O)NC1CC1)n1nc(C)c2c(C)n(-c3ccc(C)cc3)nc2c1=O (stereo not shown) | -62
86 | CC1=NN(C(=O)c2c(Br)cnn2C)C(O)(C(F)(F)F)C1 (stereo not shown) | -24.6
87 | CC1(C)CC(=O)c2c(O)cc(OCC(=O)Nc3ccc(CCO)cc3)cc2O1 | -21.4
88 | COc1ccc(CCC(=O)NCCS(=O)(=O)N2CCN(c3ccc(OC)cc3)CC2)cc1 | 7.57
89 | CNC(=S)N1C2CCCC1CC(NC(=O)c1ccc(F)cc1)C2 (stereo not shown) | 6.93
90 | Cc1c(C)c2ccc(OCC(=O)N3C[C@H]4C[C@@H](C3)c3cccc(=O)n3C4)c(C)c2oc1=O | 1.39
91 | O=C(C1CCCN(S(=O)(=O)c2cccc3cccnc23)C1)N1CCN(c2ccccc2F)CC1 (stereo not shown) | -75.5
92 | CN(C)S(=O)(=O)N1CCN(CC(=O)Nc2ccc(Br)cc2)CC1 | -49.4
93 | Cc1cccc(-c2sc(Nc3ccccc3)n[n+]2-c2ccc(F)cc2)c1.[Cl-] | 21.7
94 | CCOC(=O)N1CCC(N2C(=O)c3ccccc3C2Nc2ccc3c(C)cc(=O)oc3c2)CC1 (stereo not shown) | -63.8
